The results in this text go back to PubChem BioAssay (EPA / NIEHS).

Experiment [1] in a line: ATG_TAL_CIS: Attagene CIS-FACTORIAL HepG2 Assay for human TAL Basal Promoter (AID 2282966).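 Further: background control endpoint measuring basal TAL promoter reporter mRNA not a specific factor.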 Particulars: HepG2 Attagene cis-factorial TAL promoter reporter; actives raise or lower the signal. The gist of the method: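 Background-control endpoint: basal TAL promoter reporter transcripts in transiently transfected HepG2, measured 24 h after dosing. Read-out by RT-PCR with fluorescent primer extension and capillary electrophoresis; gain or loss of signal fitted relative to DMSO.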

A short description of experiment [2]: ATG_TGFb_CIS: Attagene CIS-FACTORIAL HepG2 Assay for human Transforming Growth Factor (TGF) (AID 2282967). Particulars: HepG2 Attagene CIS TGFb reporter, mRNA transcription; actives raise or lower the signal. The gist of the method:
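Liver HepG2 line, cis-factorial reporter panel, 24 h dosing. Quantitation: RT-PCR products labeled with 6-FAM, cut with HpaI, resolved by capillary electrophoresis; DMSO-referenced bidirectional analysis.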

A short description of experiment [3]: ATG_VDRE_CIS: Attagene CIS-FACTORIAL HepG2 Assay for human Vitamin D Receptor Element (VDRE) (AID 2282968). Particulars: HepG2 VDRE cis-reporter transcription, actives raise or lower the signal. In a few lines:
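Measures endogenous factor activity through cis-element-driven reporter transcripts in transiently transfected HepG2. Cells are treated 24 h; reporter mRNA is quantified by RT-PCR and capillary electrophoresis; fitting is bidirectional.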

For experiment [4], the target named is Nuclear receptor subfamily 1 group I member 3 (Homo sapiens) (UniProt Q14994). Nature of the experiment: ATG_CAR_TRANS: Attagene TRANS-FACTORIAL HepG2 Assay for human Constitutive Androstane Receptor (CAR) (AID 2282969; active means hit-call score of the fitted dose curve at least 0.9, where 1 is the maximum;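 further: activators raise reporter mRNA above DMSO so AC50 marks induction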). Particulars: HepG2 Attagene TRANS-FACTORIAL CAR reporter. The gist of the method:
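Signal is reporter mRNA induction relative to DMSO, measured 24 h after dosing by RT-PCR with fluorescent primer extension and capillary electrophoresis. Human HepG2 liver cells carried transiently transfected chimeric NR-Gal4/GAL4-UAS reporter constructs.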

In experiment [5] the target is X-box-binding protein 1 (Homo sapiens) (UniProt P17861). Nature of the experiment: ATG_Xbp1_CIS: Attagene CIS-FACTORIAL HepG2 Assay for human X-box Binding Protein 1 (XBP1) (AID 2282972). The settings on record: HepG2 XBP1 cis-element reporter, Attagene multiplex; actives raise or lower the signal. In a few lines: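 Multiplexed cis-reporter readout in transfected HepG2 liver cells. Exposure lasted 24 hours. Activity in either direction was fitted against DMSO as negative control and baseline.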

Experiment [6] in a line: ATG_M_19_TRANS: Attagene TRANS-FACTORIAL HepG2 Assay for M19 Transcription Factor (Internal Marker) (AID 2282974; active means hit-call score of the fitted dose curve at least 0.9, where 1 is the maximum). The settings on record: HepG2 Attagene TRANS-FACTORIAL M19 internal marker reporter. In a few lines:
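Fluorescence of 6-FAM-labelled reporter cDNA fragments, separated by capillary electrophoresis, served as the readout. These derived from HepG2 cells carrying transfected GAL4-UAS reporter units after 24 h dosing, with DMSO as negative control.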

In experiment [7] the target is Hepatocyte nuclear factor 4-alpha (Homo sapiens) (UniProt P41235). Nature of the experiment: ATG_HNF4a_TRANS: Attagene TRANS-FACTORIAL HepG2 Assay for human Hepatocyte Nuclear Factor 4 alpha (HNF4a) (AID 2282982; active means hit-call score of the fitted dose curve at least 0.9, where 1 is the maximum). Particulars: HepG2 HNF4a transactivation reporter, mRNA readout. The gist of the method:
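Multiplexed reporter assay: transfected HepG2, 24 h exposure, total RNA → oligo(dT) RT → PCR → 6-FAM extension → HpaI digest → CE fluorescence. DMSO = negative control.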

Experiment [8] in a line: ATG_M_32_TRANS: Attagene TRANS-FACTORIAL HepG2 Assay for M32 Transcription Factor (Internal Marker) (AID 2282984; active means hit-call score of the fitted dose curve at least 0.9, where 1 is the maximum). The settings on record: HepG2 Attagene TRANS M32 internal marker reporter. In a few lines: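 Cell-based TRANS-format assay in HepG2: exogenous chimeric GAL4 reporter units transiently expressed, compounds applied 24 h. Reporter mRNA detected by RT-PCR plus capillary electrophoresis; this readout is an internal background marker.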

Experiment [9] has as its target Transcriptional activator Myb (Homo sapiens) (UniProt P10242). Nature of the experiment: ATG_Myb_CIS: Attagene CIS-FACTORIAL HepG2 Assay for human Myeloblastosis (Myb) Proto-Oncogene Transcription Factor (AID 2282986). Particulars: HepG2 Attagene CIS-FACTORIAL Myb reporter transcription; actives raise or lower the signal. In a few lines:
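Reporter transcript levels, quantified by fluorescent RT-PCR and capillary electrophoresis, serve as the read-out. Transfected HepG2 cells carrying cis-promoter reporter units are dosed for 24 hours, and curves are fitted bidirectionally against DMSO controls.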

Experiment [10] addresses Nuclear respiratory factor 1 (Homo sapiens) (UniProt Q16656). Nature of the experiment: ATG_NRF1_CIS: Attagene CIS-FACTORIAL HepG2 Assay for human Nuclear Respiratory Factor 1 (NRF1) Orphan Gene (AID 2282987). The settings on record: HepG2 NRF1 cis-element reporter, Attagene multiplex; actives raise or lower the signal. The gist of the method:
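Multiplexed cis-reporter assay, HepG2 cells, 24 h treatment. Total RNA → oligo(dT) RT → PCR with reporter-specific primers → 6-FAM primer extension → HpaI cut → CE. Bidirectional fit vs DMSO.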

The target in experiment [11] is Steroid hormone receptor ERR1 (Homo sapiens) (UniProt P11474). Nature of the experiment: ATG_ERRa_TRANS: Attagene TRANS-FACTORIAL HepG2 Assay for human Estrogen-Related Receptor alpha (ERRa) (AID 2282971; active means hit-call score of the fitted dose curve at least 0.9, where 1 is the maximum). The settings on record: HepG2 Attagene TRANS reporter, ERRa transactivation. In a few lines:
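Reporter transcripts from ERRa-Gal4 chimera activity measured in transiently transfected human HepG2 cells 24 hours after dosing, using RT-PCR with 6-FAM primer extension, HpaI digestion and capillary electrophoresis; DMSO is baseline.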

The nature of experiment [12]: ATG_GAL4_TRANS: Attagene TRANS-FACTORIAL HepG2 Assay for GAL4 (Internal Marker) (AID 2282976; active means hit-call score of the fitted dose curve at least 0.9, where 1 is the maximum). Particulars: HepG2 Attagene TRANS GAL4 internal marker reporter. The gist of the method: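 In transfected human HepG2 liver cells dosed 24 h, GAL4 reporter mRNA serves as a baseline marker. Detection by RT-PCR with fluorescent capillary electrophoresis, activity fitted upward relative to DMSO.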

The target of experiment [13] is Bile acid receptor (Homo sapiens) (UniProt Q96RI1). Nature of the experiment: ATG_FXR_TRANS: Attagene TRANS-FACTORIAL HepG2 Assay for Farnesoid X Receptor (FXR) (AID 2282979; active means hit-call score of the fitted dose curve at least 0.9, where 1 is the maximum;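 further: hits raise reporter mRNA above DMSO so AC50 marks FXR activation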). The settings on record: HepG2 Attagene TRANS FXR-GAL4 reporter transcription. The gist of the method:
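Reporter transcripts from transfected HepG2 cells were measured 24 h after dosing, using RT-PCR with capillary electrophoresis of 6-FAM-labelled fragments. The read-out reflects activity of exogenous FXR-Gal4 chimera on GAL4-UAS units, with induction relative to DMSO.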

For experiment [14], the target named is Oxysterols receptor LXR-alpha (Homo sapiens) (UniProt Q13133). Nature of the experiment: ATG_LXRa_TRANS: Attagene TRANS-FACTORIAL HepG2 Assay for human Liver X Receptor alpha (LXRa) (AID 2282980; active means hit-call score of the fitted dose curve at least 0.9, where 1 is the maximum). Particulars: HepG2 Attagene TRANS reporter, LXRa transactivation. The gist of the method: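 Chemical-induced reporter mRNA measured by RT-PCR with fluorescent labelling and capillary electrophoresis after 24 h dosing of transiently transfected HepG2 cells expressing exogenous NR-Gal4 chimeras; increases scored against DMSO baseline.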

Experiment [15] deals with Nuclear receptor subfamily 4 group A member 2 (Homo sapiens) (UniProt P43354). Nature of the experiment: ATG_NURR1_TRANS: Attagene TRANS-FACTORIAL HepG2 Assay for human Nuclear Receptor Related Protein 1 (NURR1) (AID 2282985; active means hit-call score of the fitted dose curve at least 0.9, where 1 is the maximum). The settings on record: HepG2 Attagene TRANS reporter, mRNA readout. The gist of the method:
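Measures transcriptional activation by an exogenous NR-Gal4 chimera in transfected HepG2 liver cells. After 24 h, reporter RNA is reverse-transcribed, amplified and resolved by capillary electrophoresis; DMSO defines baseline.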

Records with an inconclusive call do not appear. Calls of active or inactive are those of the source. How the source made its calls, unless noted: active means hit-call score of the fitted dose curve at least 0.9, where 1 is the maximum; inactive means score below 0.9.

Sequence of Nuclear respiratory factor 1 (Homo sapiens) (Q16656 whole entry, looked up): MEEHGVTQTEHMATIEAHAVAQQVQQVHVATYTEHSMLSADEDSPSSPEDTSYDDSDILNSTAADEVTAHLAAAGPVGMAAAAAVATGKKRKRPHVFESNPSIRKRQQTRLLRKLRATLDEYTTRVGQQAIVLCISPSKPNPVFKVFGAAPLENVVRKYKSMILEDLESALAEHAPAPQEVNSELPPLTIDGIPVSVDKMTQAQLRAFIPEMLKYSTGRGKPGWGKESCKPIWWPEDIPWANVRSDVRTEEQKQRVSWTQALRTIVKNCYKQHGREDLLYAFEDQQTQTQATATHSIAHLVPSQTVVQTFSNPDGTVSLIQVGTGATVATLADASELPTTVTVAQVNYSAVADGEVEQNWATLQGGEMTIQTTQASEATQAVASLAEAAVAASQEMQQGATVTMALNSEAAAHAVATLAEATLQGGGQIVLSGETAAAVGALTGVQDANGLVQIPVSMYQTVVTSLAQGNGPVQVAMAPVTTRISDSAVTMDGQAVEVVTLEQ
Sequence of X-box-binding protein 1 (Homo sapiens) (P17861 whole entry, looked up): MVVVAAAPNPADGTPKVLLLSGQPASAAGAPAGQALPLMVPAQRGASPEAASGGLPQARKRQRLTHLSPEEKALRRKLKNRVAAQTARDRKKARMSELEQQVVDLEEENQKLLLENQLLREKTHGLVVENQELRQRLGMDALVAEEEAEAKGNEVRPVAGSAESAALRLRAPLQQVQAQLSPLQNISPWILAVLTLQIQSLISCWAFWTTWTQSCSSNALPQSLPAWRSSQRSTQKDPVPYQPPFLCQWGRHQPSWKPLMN
Sequence of Transcriptional activator Myb (Homo sapiens) (P10242 whole entry, looked up): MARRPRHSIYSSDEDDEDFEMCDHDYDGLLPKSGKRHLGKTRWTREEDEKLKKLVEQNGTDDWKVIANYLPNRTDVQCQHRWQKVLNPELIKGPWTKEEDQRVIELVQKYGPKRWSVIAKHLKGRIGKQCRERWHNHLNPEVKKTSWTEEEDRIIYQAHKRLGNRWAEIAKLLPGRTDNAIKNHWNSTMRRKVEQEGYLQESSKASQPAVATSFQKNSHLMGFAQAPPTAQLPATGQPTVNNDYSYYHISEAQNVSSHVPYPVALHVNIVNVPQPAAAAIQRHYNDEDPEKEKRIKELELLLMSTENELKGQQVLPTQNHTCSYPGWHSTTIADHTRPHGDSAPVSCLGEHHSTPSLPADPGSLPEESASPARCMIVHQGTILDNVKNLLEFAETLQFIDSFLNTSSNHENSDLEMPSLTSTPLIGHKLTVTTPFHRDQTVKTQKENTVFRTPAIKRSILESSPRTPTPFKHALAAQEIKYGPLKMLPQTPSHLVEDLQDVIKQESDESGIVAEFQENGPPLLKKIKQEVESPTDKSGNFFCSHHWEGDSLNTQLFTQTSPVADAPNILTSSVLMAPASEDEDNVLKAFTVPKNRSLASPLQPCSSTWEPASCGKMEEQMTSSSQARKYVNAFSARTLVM
Sequence of Hepatocyte nuclear factor 4-alpha (Homo sapiens) (P41235 whole entry, looked up): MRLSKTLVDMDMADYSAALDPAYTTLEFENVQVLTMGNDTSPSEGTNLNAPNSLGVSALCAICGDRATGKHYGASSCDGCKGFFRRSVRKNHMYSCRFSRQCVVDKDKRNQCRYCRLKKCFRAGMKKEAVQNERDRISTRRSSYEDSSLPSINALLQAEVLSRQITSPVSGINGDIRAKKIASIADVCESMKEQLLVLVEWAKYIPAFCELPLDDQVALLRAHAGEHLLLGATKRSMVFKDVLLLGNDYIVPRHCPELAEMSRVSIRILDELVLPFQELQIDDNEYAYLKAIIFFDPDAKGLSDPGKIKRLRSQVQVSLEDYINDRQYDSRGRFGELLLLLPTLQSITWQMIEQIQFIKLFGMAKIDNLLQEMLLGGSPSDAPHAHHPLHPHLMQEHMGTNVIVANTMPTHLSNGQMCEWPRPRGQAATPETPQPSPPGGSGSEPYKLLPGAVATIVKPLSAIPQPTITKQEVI
Sequence of Nuclear receptor subfamily 1 group I member 3 (Homo sapiens) (Q14994 whole entry, looked up, the tested form may be a part): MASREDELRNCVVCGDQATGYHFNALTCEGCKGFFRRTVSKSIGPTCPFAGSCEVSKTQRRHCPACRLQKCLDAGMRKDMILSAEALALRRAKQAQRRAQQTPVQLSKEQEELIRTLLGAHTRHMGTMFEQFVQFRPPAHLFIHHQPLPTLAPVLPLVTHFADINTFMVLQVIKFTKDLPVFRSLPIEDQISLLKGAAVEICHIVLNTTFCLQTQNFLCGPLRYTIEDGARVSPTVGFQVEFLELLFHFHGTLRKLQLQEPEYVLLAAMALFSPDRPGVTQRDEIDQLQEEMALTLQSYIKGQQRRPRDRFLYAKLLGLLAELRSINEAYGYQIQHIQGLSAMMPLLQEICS
Sequence of Bile acid receptor (Homo sapiens) (Q96RI1 whole entry, looked up, the tested form may be a part): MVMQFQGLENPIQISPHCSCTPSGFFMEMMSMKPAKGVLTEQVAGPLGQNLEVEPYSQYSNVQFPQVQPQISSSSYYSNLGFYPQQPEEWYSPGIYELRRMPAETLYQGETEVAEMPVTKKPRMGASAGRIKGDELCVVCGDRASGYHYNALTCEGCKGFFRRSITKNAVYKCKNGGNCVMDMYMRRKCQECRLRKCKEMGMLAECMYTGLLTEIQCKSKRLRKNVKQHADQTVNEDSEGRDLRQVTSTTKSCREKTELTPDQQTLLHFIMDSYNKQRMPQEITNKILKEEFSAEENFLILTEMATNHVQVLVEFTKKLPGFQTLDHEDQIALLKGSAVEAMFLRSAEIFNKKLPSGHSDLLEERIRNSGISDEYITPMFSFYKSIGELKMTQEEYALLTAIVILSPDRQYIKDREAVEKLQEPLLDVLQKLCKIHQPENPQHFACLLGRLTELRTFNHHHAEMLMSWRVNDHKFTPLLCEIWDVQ
Sequence of Steroid hormone receptor ERR1 (Homo sapiens) (P11474 whole entry, looked up, the tested form may be a part): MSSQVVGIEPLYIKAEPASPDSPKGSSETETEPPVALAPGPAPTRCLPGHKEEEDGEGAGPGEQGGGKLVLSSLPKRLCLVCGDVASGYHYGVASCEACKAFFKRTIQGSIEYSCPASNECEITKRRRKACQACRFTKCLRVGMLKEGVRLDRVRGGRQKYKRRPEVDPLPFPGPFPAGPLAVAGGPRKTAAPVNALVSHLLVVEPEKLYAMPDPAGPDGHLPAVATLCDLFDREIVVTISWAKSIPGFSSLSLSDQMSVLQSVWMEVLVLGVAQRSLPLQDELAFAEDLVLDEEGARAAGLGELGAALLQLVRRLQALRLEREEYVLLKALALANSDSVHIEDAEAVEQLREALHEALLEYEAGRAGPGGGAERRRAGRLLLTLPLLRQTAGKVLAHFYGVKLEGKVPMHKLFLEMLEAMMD
Sequence of Oxysterols receptor LXR-alpha (Homo sapiens) (Q13133 whole entry, looked up, the tested form may be a part): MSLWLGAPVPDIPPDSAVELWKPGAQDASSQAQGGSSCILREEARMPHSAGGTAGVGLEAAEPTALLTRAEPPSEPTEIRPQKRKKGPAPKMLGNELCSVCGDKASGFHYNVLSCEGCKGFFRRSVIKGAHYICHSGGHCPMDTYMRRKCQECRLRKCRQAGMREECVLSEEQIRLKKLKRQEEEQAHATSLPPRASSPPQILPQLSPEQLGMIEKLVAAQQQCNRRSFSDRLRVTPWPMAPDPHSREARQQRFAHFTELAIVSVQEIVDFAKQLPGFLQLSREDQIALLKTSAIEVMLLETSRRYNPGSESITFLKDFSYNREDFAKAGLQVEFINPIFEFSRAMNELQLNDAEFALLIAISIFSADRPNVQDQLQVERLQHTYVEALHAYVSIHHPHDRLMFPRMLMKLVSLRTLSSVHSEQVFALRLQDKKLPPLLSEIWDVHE
Sequence of Nuclear receptor subfamily 4 group A member 2 (Homo sapiens) (P43354 whole entry, looked up, the tested form may be a part): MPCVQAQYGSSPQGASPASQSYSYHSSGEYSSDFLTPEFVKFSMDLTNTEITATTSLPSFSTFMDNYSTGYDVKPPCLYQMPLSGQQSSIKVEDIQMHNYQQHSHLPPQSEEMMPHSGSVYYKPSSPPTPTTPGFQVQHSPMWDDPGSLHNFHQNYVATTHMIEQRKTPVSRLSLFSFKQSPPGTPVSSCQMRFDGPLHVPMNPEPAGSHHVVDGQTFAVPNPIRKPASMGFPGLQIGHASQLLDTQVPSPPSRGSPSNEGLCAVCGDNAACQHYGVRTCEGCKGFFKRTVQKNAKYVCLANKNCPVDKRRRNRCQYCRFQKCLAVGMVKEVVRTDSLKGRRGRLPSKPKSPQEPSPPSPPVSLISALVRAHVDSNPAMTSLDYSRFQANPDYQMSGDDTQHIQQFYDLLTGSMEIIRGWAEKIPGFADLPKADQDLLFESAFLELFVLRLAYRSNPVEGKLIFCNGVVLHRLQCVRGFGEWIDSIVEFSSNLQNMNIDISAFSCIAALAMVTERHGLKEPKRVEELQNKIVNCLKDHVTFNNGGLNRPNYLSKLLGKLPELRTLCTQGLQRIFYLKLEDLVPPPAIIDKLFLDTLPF

Regarding `COc1ccc(N=Nc2cc(C)c(N=Nc3ccc(S(=O)(=O)O)cc3)cc2OC)cc1`, the compound was classed as inactive in experiment [1], in experiment [3], in experiment [4], in experiment [5], in experiment [6] and in experiment [7]. The outcome in [8] and in experiment [9] was inactive. The AC50 in experiment [2] was 172 µM (active); in experiment [10], 71.8 µM (active).

As for `CCCCC(CC)COC(C)=O` (stereo not given), the outcome in [1], in [2], in experiment [3], in experiment [4], in experiment [11] and in [5] was inactive. The compound was called inactive in experiment [6], in [12], in [7], in experiment [9] and in experiment [10].

`OC[C@H]1O[C@@H]2O[C@H]3[C@H](O)[C@@H](O)[C@@H](O[C@H]4[C@H](O)[C@@H](O)[C@@H](O[C@H]5[C@H](O)[C@@H](O)[C@@H](O[C@H]6[C@H](O)[C@@H](O)[C@@H](O[C@H]7[C@H](O)[C@@H](O)[C@@H](O[C@H]8[C@H](O)[C@@H](O)[C@@H](O[C@H]9[C@H](O)[C@@H](O)[C@@H](O[C@H]1[C@H](O)[C@H]2O)O[C@@H]9CO)O[C@@H]8CO)O[C@@H]7CO)O[C@@H]6CO)O[C@@H]5CO)O[C@@H]4CO)O[C@@H]3CO`: the call in [1], in experiment [2], in [3], in [4], in experiment [11] and in experiment [5] was inactive. Also, the compound was classed as inactive in [12], in experiment [7], in experiment [9] and in experiment [10].

Take `CCCC[P+](CCCC)(CCCC)CCCC`: the outcome in experiment [1], in [2], in experiment [3], in experiment [4], in experiment [5] and in [6] was inactive. The call in [12], in experiment [13], in [14], in experiment [8], in experiment [9] and in [10] was inactive.

Regarding `CN(C)C(=S)SC(=S)N(C)C`, the outcome in [1], in experiment [2], in experiment [3], in experiment [4], in experiment [5] and in experiment [6] was inactive. The outcome in experiment [13], in [7], in [8], in [15], in [9] and in experiment [10] was inactive.
